The values below come from PubChem BioAssay (NCI).

The structures appear in SMILES notation. About 83,000 compounds went through this panel and 20% of them were active in at least one assay; those are over-represented in the sample as a whole.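 Compound tested at a single concentration for 48 hours in 96-well plates; a percent growth value below 10 was scored as active.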 Values without a mark were called inactive. The source made the active and inactive calls.

For this assay, the system named is OVCAR-3 ovarian. The experiment in a line: NCI-60 one-dose screen, 48 h (100 = growth as untreated, 0 = no growth, -100 = all killed). The note with it: 10 µM unless noted. As to the method: Growth inhibition of the OVCAR-3 human tumor cell line is measured as a screen for anti-cancer activity. Cells are grown in 96 well plates and exposed to the test compound for 48 hours. Compounds are tested at a single concentration, which is 10^-5 M for most compounds. The reported endpoint is percent growth (GI% or GIPRCNT), where numbers from 0 - 100% represent growth inhibition, and numbers from -100% - 0 represent cell death. For example, a value of 40 represents 60% growth inhibition. A value of 0 means no net growth occurred over the course of the experiment. A value of -40 indicates 40% of cells at the beginning of the experiment died by the end of the experiment. A value of -100 means all cells are dead at the end of the experiment.
NCI-60 Human Tumor Cell Lines Screen was performed using the standard one-dose NCI protocol, which is described in more detail at https://dtp.cancer.gov/discovery_development/nci-60/default.htm.
Compounds with GIPRCNT values below 10 were considered active. Activity score was based on GIPRCNT using the following formula: […]
Score is 0 for GIPRCNT values of 100 or above, 50 for GIPRCNT values of 0, and 100 for GIPRCNT values of -100.
Regarding `O=C(NCCOCCOCCNc1cccc2c1C(=O)N(C1CCCNC1=O)C2=O)c1cc2c(o1)C(=O)c1ccccc1C2=O` (stereo not given), the growth is -25% (active). As for `CC(C)(C)N1CC(OC(N)=O)C1`, the figure is 120%; as for `Cc1ccc(S(=O)(=O)Nc2sccc2-c2nc(-c3ccccc3)no2)cc1`, 92.2%; as for `O=C(O)C1C[C@](O)(c2ccc(F)cc2)[C@@H](c2ccc(F)cc2)O1` (stereo not given in full), 146%. Next, `CCCCNC(=O)c1cc(NCc2cc(O)ccc2O)ccc1O`: 54.2%. Regarding `COc1cc2c(cc1OC)-c1ccc3cc4c(cc3c1N(CCCN1CCCCC1)C2)OCO4`, the growth was 60.8%.

For `COc1cccc(/C=C2\COc3ccc(O)cc3C2=O)c1OC`, the growth was 41.2%. Next, `O=C1Nc2ccccc2/C1=N/N=C/c1ccsc1`: 103%. Consider `O=C1Nc2ccccc2SC1c1ccccc1Cl` (stereo not given), for which the growth is 83%. As for `Clc1ccc(/C=N\N=c2\scc(-c3ccc(Cl)cc3)n2/N=C/c2ccc(Cl)cc2)cc1`, the figure is 114%.

Turning to `COc1cc(NC(=O)c2cccc(-c3cc(=O)c4c(OC)c(OC)c(OC)cc4o3)c2)cc(OC)c1OC`, the growth is 40.8%. Next, `COc1ccc2cc(-c3ccc(C(=O)NN)c(C)n3)ccc2c1`: 91.9%; `COc1ccc(/C(C)=C(\c2ccc(Cl)cc2)c2ccc(OCCN(C)C)cc2)cc1F`: 64.7%. Next, `C=C(CNCCc1ccc(O)cc1)[C@@H]1CC[C@]2(COC3CCCCO3)CC[C@]3(C)[C@H](CC[C@@H]4[C@@]5(C)CCC(N)C(C)(C)[C@@H]5CC[C@]43C)[C@@H]12` (stereo not given in full): -87% (active).

On to `Nc1ccc2c(S(=O)(=O)O)ccc(S(=O)(=O)O)c2c1`, for which the growth is 117%.

`Cc1cn(C2CCCCC2)c(=O)[nH]c1=O`: the growth was 110%. As for `COc1cc(-c2ccc(-c3ccc(C(=N)N)nc3)s2)cc(OC)c1OC`, the figure is -41.9% (active); as for `CCOC(=O)C1=C(C)NC(SCc2nnc(-c3ccc(Cl)cc3)o2)=NC1c1ccc(Cl)cc1Cl` (stereo not given), 62.8%.

As for `C=C(C)[C@@H]1CC[C@]2(CO)CC[C@]3(C)[C@H](CC[C@@H]4[C@@]5(C)C=C(C#N)C(=O)C(C)(C)[C@@H]5CC[C@]43C)[C@@H]12`, the growth is -49.2% (active). As for `C/C(Cc1ccc(Cl)cc1)=C(/c1ccc(Cl)cc1)c1ccc(OCCN(C)C)cc1`, the figure is 57.2%.

`Cc1cc(N(CCCNc2ccnc3cc(Cl)ccc23)Cc2ccccn2)nc(N2CCOCC2)n1`: the growth was 97.6%.

Consider `C[C@@H]1C(=O)N(C[C@@H](Cc2ccccc2)NC(=O)OCc2ccccc2)[C@]1(Cc1ccccc1)C(=O)OCc1ccccc1`, for which the growth was 43.3%. As for `N=C(N)c1ccc(-c2ccc(-c3ccc(Cl)c(Cl)c3)o2)cc1`, the figure is -42.2% (active); as for `CCN(CC)CC(=O)Nc1cccc(C(=O)OC(C)C)c1`, 103%; as for `CCN(CC)CCCC(C)NCc1ccccc1` (stereo not given), 104%. Next, `Clc1cnc(Nc2ccc(OCCN3CCCC3)cc2)nc1NCc1ccco1`: 28.8%; `CC1=NN(c2cccc(Cl)c2)C(=O)/C1=C\c1cn(CC(O)CN2CCCCC2)c2ccccc12` (stereo not given): 57.7%; `O=c1oc2ccc(Cl)cc2cc1-c1cs/c(=N/N=C\c2ccc(Cl)cc2)n1/N=C/c1ccc(Cl)cc1`: 106%. Next, `Cc1nc(-c2ccccc2)cc2c(O)c(C(=O)N/N=C/c3ccc(N(C)C)cc3)[nH]c(=O)c12`: 71%. For the compound `CC(C)(C)c1ccc(C(=O)Nc2sc3c(c2C(N)=O)CCC(=O)C3)cc1`, the growth is -78.8% (active). As for `C#C[C@]1(O)CC[C@H]2[C@@H]3CC=C4c5sc(N=C(N)N)nc5CC[C@]4(C)[C@H]3CC[C@@]21C`, the figure is -44.2% (active); as for `CN1C[C@@H](c2ccc(Cl)cc2)[C@]2(NC(=S)N(c3ccc(F)c(Cl)c3)C2=O)[C@@]12C(=O)NC1C=CC(Cl)=C[C@H]12` (stereo not given in full), 48.5%. Next, `OC(COc1cccc2ccccc12)CN1CCN(c2ccccc2)CC1` (stereo not given): 105%; `COc1ccccc1C(=O)NC(=S)Nc1ccc(-c2nc3ccccc3[nH]2)cc1`: -36% (active); `CN(C)c1ccc(/C=C/c2c(F)cccc2F)cc1`: 98%. As for `COc1ccc(-c2nnc(-c3ccc4c(c3)nc(-c3ccccc3)n4C3CCCCC3)o2)cc1`, the figure is 43%; as for `Cc1c(Cl)cccc1NS(=O)(=O)c1ccccc1`, 100%. `O=C1/C(=C/c2ccc([N+](=O)[O-])cc2)COc2ccc(O)c(O)c21`: the growth was -88.2% (active). Next, `[2H]c1nc(Nc2ncc(F)c(-c3cc(F)c4nc(C)n(C(C)C)c4c3)n2)c([2H])c([2H])c1CN1CCN(C([2H])([2H])C([2H])([2H])[2H])CC1`: 71%; `Cc1cccc(-c2cc(O)c(C(=O)N3CCOCC3)s2)c1`: 15%.
